Compound activity as filed in PubChem.
Sampled rows, rich in hits. Any-hit rate of the full collection: about 11%.
JMJD2A Tudor: qHTS Assay for Inhibitors of JMJD2A-Tudor Domain; Potency, µM (top dose mostly 114 µM), most hits filed as inhibitors; 390,000 compounds, 4.4% hits; Lysine-specific demethylase 4A (Homo sapiens), O75164; AlphaScreen JMJD2A-Tudor / H3K4me3 peptide binding; note: nearly all actives have a fitted effect of over 50% in size
HP1b binding inh: HTS for Inhibitors of HP1-beta Chromodomain Interactions with Methylated Histone Tails; Chromobox protein homolog 1 (Homo sapiens), P83916; AlphaScreen HP1-beta / biotin-H3K9me3 peptide binding; Potency, µM (top dose mostly 114 µM), usual class: inhibitors; 390,000 compounds, 0.56% hits; AID 540317, 2011; note: nearly all actives have a fitted effect of over 70% in size
Target sequence (P83916 whole entry, looked up): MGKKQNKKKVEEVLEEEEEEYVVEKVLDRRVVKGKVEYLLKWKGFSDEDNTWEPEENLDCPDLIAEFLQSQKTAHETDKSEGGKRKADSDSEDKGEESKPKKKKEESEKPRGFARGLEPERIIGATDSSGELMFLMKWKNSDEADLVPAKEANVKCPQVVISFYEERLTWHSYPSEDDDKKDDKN
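HP1-beta protein (50 nM final) preincubated 30 min at room temperature with biotinylated H3(1-18)K9me3 peptide (50 nM) in PBS pH 7.4, 0.01% Tween-20, then compound added for 30 min. AlphaScreen streptavidin donor/nickel chelate acceptor beads (10 ug/mL final), 30 min dark, luminescence read.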
G9a block: qHTS Assay for Inhibitors of Histone Lysine Methyltransferase G9a | Histone-lysine N-methyltransferase EHMT2 (Homo sapiens), Q96KQ7 | G9a H3K9 monomethylation, AlphaScreen, 2 h | Potency, µM (top dose mostly 102 µM), actives largely listed as inhibitors | 350,000 compounds, 8.8% hits; note: nearly all actives have a fitted effect of over 75% in size
Target sequence (Q96KQ7 913-1193 limits assumed): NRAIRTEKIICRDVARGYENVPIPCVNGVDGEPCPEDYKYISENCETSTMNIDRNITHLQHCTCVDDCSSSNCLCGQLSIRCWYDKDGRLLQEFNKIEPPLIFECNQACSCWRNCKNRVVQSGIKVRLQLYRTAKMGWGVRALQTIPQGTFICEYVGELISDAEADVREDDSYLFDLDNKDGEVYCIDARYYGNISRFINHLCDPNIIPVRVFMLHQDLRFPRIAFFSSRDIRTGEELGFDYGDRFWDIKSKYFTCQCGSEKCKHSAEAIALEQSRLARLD
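G9a (20 nM) was preincubated 15 min with compound, then reacted 2 h at room temperature with 500 nM biotin-H3K9 peptide and 20 µM SAM. Monomethyl-H3K9 detected by AlphaScreen using anti-H3K9me1 antibody.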
L3MBTL1 inh: qHTS Assay for the Inhibitors of L3MBTL1. Potency, µM (titrated, usually from 57.1 µM), most hits filed as inhibitors. Lethal(3)malignant brain tumor-like protein 1 (Homo sapiens), Q9Y468. AlphaScreen L3MBTL1–H3K9me1 peptide binding. 230,000 compounds, 0.66% hits. AID 485360, 2010; note: nearly all actives have a fitted effect of over 60% in size
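Displacement of a biotinylated histone H3(1-15) peptide monomethylated at Lys9 (75 nM) from L3MBTL1 (50 nM) was measured by AlphaScreen after a 30 min room-temperature compound incubation; cefsulodin titration served as intraplate control.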
BAZ2B block: qHTS Assay for Inhibitors of BAZ2B; AlphaScreen BAZ2B-H3K14Ac peptide displacement; Bromodomain adjacent to zinc finger domain protein 2B (Homo sapiens), Q9UIF8; Potency, µM (titrated, usually from 114 µM), usual class: inhibitors; 360,000 compounds, 4.4% hits; note: nearly all actives have a fitted effect of over 60% in size
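Inhibition is scored as reduced AlphaScreen emission. The BAZ2B/b-H3(5-23)K14Ac complex (50 nM each) in PBS pH 7.4, 0.01% Tween-20 meets compound (up to 110 uM) for 30 min at RT before bead addition.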
A number is an active result; - = inactive; ? = inconclusive; . = no result given; [ ] = remark or other dose. Calls come from the whole dose curve; as a rule, active = well fitted inhibition curve with a large enough effect; inconclusive = small, poorly fitted or top-dose-only effect; inactive = no such curve, though single readings can be large or run the other way.

SMILES	JMJD2A Tudor	HP1b binding inh	G9a block	L3MBTL1 inh	BAZ2B block
COc1ccc(C2CC(=O)c3c([nH]c(C(=O)OC4CCCCCC4)c3C)C2)cc1OC (centres undefined)	-	-	-	.	-
CCN(Cc1ccccc1)C(=O)CC(=O)N(CC)Cc1ccccc1	-	-	-	.	-
CCCN1CCN(C(=S)Nc2ccc([N+](=O)[O-])cc2)CC1	-	-	28µM	-	-
Fc1ccc(Nc2nc3nonc3nc2Nc2cccc(C(F)(F)F)c2)cc1	?	-	-	.	?
O=C(Nc1ccc([N+](=O)[O-])cc1)Nc1nc(-c2ccc(Cl)s2)cs1	-	-	15.8µM	-	-
Cc1cc(OC(=O)c2ccc(F)cc2)c([N+](=O)[O-])c(=O)[nH]1	-	-	?	.	-
CCn1c(NC(C)=O)nc2ccccc21	40µM	-	10µM	-	-
CN1C(=O)/C(=C/c2ccccc2OCc2ccccc2)NC1=S	-	-	?	-	?
O=C(CCc1nnc(CCc2ccccc2)o1)NC(c1cccnc1)C(F)(F)F (centres undefined)	-	-	.	.	-
Cc1ccc(N2CC(O)(c3cccs3)[N+]3=C2CCCC3)cc1 (centres undefined)	-	-	-[12.7 µM]	-	-
CC(Cc1n[nH]c(=S)n1N)c1ccccc1 (centres undefined)	3.2µM	?	7.9µM	.	-
Cc1ccccc1CN1C(=O)c2ccccc2S(=O)(=O)c2ccc(C(=O)OCC3CCCO3)cc21 (centres undefined)	-	-	-	.	-
COCC1CCCN(C(=O)c2ccc3nc(Cc4cccc(Cl)c4)oc3c2)C1 (centres undefined)	-	-	-	.	-
c1ccc(NCc2nc3ccccc3n2CCOc2ccccc2)cc1	-	-	?	-	?
Cc1ccc(C)c2nc3sc(C(=O)N4CCCc5ccccc54)c(N)c3cc12	-	-	?	-	-
Cc1sc2nc(C3CC3)nc(N3CCN(C(=O)c4ccc(F)cc4)CC3)c2c1C	-	-	44.7µM	.	?
CC(=O)Nc1ccc(Nc2ccc3c4c(cc(=O)n3C)-c3ccccc3C(=O)c24)cc1	-	-	?	-	?
Cc1ccc(C2N=C(Nc3nc4ccccc4o3)NC3=C2C(=O)CC(C)(C)C3)cc1 (centres undefined)	-	-	.	.	.
Cc1ccc(NC(=O)C2CCCN(c3nnc(-n4c(C)ccc4C)s3)C2)c(C)c1 (centres undefined)	-	-	-	.	-
COc1ccc2cc3c(N)nn(C(=O)c4ccc(OC)c(OC)c4)c3nc2c1	-	-	?	-	79µM
O=C(c1ccc2c(c1)N(Cc1ccc(Cl)cc1)C(=O)c1ccccc1S2=O)N1CCC(Cc2ccccc2)CC1 (centres undefined)	-	-	-	.	?
Cc1ccc(C)c(N2C(=O)N(C)c3ccccc3S2(=O)=O)c1	-	-	-	.	-
Nc1c(C(=O)CCC(=O)O)oc2ccc(Cl)cc12	-	-	56µM	.	-
CCOC(=O)c1c(C)oc2c1c1c(c3ccccc32)OCN(CCCC(=O)O)C1	?	-	8.9µM	-	?
O=C(CN1CCCCCC1)Nc1ccc(F)c(F)c1	8.91µM	?	31.6µM	-	50.1µM
SMILES	JMJD2A Tudor	HP1b binding inh	G9a block	L3MBTL1 inh	BAZ2B block
Cc1ccc(NC(=O)N2CCc3c([nH]c4ccccc34)C2c2ccccc2F)c(Cl)c1 (centres undefined)	-	-	?	.	-
Cc1ccc2c(c1)c1c(n2C)C(C(N)=O)CCC1 (centres undefined)	-	-	39.8µM	-	-
Cc1ccc(C(=O)NCCc2ccc(F)cc2)s1	-	-	-	-	-
CSc1nncc(/C(C)=N/O)n1	-	-	-	-	-
Cc1ccc(N/N=C(\C#N)C(N)=S)cc1C	?	-	2.8µM	-	45µM
CC(C)Cn1c(=O)c2sccc2n2c(CCCC(=O)NCCc3ccc(Cl)cc3)nnc12	-	-	-	.	?
Cc1cccc2cc(/C=N/Nc3ccc(C(=O)O)cc3)c(Cl)nc12	?	-	.	.	50µM
Cc1cc(C)c2c(CN3CCN(Cc4ccccc4)CC3)cc(=O)oc2c1C	?	-	50.1µM	.	?
CC(=O)c1sc(NCCOc2ccc(C)cc2)nc1C	-	-	50µM	?	-
Cc1nnsc1C(=O)NNc1ccc(C(C)C)cc1	-	-	8.9µM	-	-
O=C(N/N=C/C(Cl)=C/c1ccccc1)c1ccco1	-	-	.	-	-
CCC(=O)NC(c1ccco1)c1cc(Cl)c2ccccc2c1O (centres undefined)	-	-	-[0.501 µM]	-	-
COc1ccc(NC(=O)CN2C(=O)/C(=C3\SC(=S)N(CCC(=O)O)C3=O)c3ccccc32)cc1	?	-	-	.	-
O=C1OC(c2ccc(Cl)cc2)=C/C1=C/c1cccnc1	-	-	56µM	.	-
Nc1nc(C(=O)N2CCOCC2)nn1S(=O)(=O)c1ccccc1	20µM	-	18µM	-	50µM
COc1cccc(CN2CCN(Cc3ccc4c(NC(C)=O)cccc4n3)CC2CCO)c1 (centres undefined)	22µM	-	50µM	-	-
Cc1cc(C)c(C(=O)CSc2nnc(N)s2)c(C)c1	-	-	25µM	.	-
COc1cccc(/C=N/Nc2ncnc3scc(-c4ccccc4)c23)c1O	45µM	-	?	32µM	13µM
Cc1sc2nc(C3CC3)nc(N3CCN(S(=O)(=O)c4ccc(F)cc4)CC3)c2c1C	-	-	-	-	-
COc1cc(C(=O)NNC(=S)NCc2ccco2)cc(OC)c1OC	-	-	56µM	-	-
C=CCNc1nc(N)c(C(=O)Nc2cc(C)on2)s1	?	-	?	-	-
O=c1cc(-c2ccccc2)oc2cc(O)c(O)c(O)c12	?	-	.	16µM	.
CC1(C)C(=O)N(c2ccccc2Cl)C(=O)c2ccccc21	-	-	79µM	.	-
COc1cccc(NC(=O)CC(C)S(=O)(=O)c2ccc3c(c2)NC(=O)CO3)c1 (centres undefined)	-	-	-	.	-
O=C(Nc1nc(-c2ccc(Cl)s2)cs1)c1cccs1	-	-	50.1µM	-	-
O=C(NCc1ccc(Cl)cc1)C1CCN(C(=O)Cc2ccccc2)CC1	-	-	-	.	50µM
O=C(N1CCOCC1)N1CCN(S(=O)(=O)c2ccc(Cl)cc2)C1	-	-	-	.	-
CCN1CCN(C(=O)c2c(C)nn(-c3ccc(F)cc3)c2-n2cccc2)CC1	-	-	-	.	-
COc1ccc(N2C(=O)/C(=C/N(C)C)NC2=S)cc1	17.8µM	?	3.55µM	-	-
